Experimental data published in PubChem BioAssay (EPA / NIEHS).
The source made the active and inactive calls. Rule for the calls: active = hit-call score of the fitted dose curve at least 0.9, where 1 is the maximum; inactive = score below 0.9.

Assays:
[1] = target: Transcription factor E2F1 (Homo sapiens) (UniProt Q01094); test: ATG_E2F_CIS: Attagene CIS-FACTORIAL HepG2 Assay for human E2F Transcription Factor 1 (AID 2282935); settings: HepG2 Attagene cis-reporter, E2F reporter RNA transcripts; actives raise or lower the signal
Outline: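 Gain or loss of reporter transcript, fitted against DMSO, reflects E2F1-driven transcription. Transiently transfected HepG2 dosed 24 h before RNA isolation. Quantified by fluorescent RT-PCR products separated by capillary electrophoresis.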

[2] = ATG_E_Box_CIS: Attagene CIS-FACTORIAL HepG2 Assay for human Enhancer Box (E-box) (AID 2282936); settings: HepG2 E-box cis-reporter transcription, actives raise or lower the signal
Outline: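 E-box-driven reporter transcripts measured in transiently transfected HepG2 after 24 h exposure: RNA reverse-transcribed, PCR-amplified, fluorescently labelled, digested and resolved by capillary electrophoresis. Gain or loss relative to DMSO.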

[3] = ATG_M_61_CIS: Attagene CIS-FACTORIAL HepG2 Assay for M61 Transcription Factor (Internal Marker) (AID 2282937); settings: HepG2 Attagene CIS-FACTORIAL M61 internal marker reporter; actives raise or lower the signal
Outline: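 HepG2 cells transiently transfected with cis-element-driven multiple reporter transcription units, dosed for 24 h. Reporter mRNA measured by RT-PCR, 6-FAM primer-extension labelling, HpaI digestion and capillary electrophoresis; bidirectional fit versus DMSO baseline.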

[4] = ATG_EGR_CIS: Attagene CIS-FACTORIAL HepG2 Assay for human Early Growth Response 1 (EGR1) (AID 2282938); settings: HepG2 Attagene CIS-FACTORIAL EGR reporter mRNA; actives raise or lower the signal
Outline: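 HepG2 cells transiently transfected with cis-promoter-driven multiplexed reporter transcription units; reporter mRNA measured 24 h after compound dosing by RT-PCR, 6-FAM primer extension, HpaI digestion and capillary electrophoresis. Bidirectional fit versus DMSO baseline.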

[5] = ATG_M_19_CIS: Attagene CIS-FACTORIAL HepG2 Assay for M19 Transcription Factor (Internal Marker) (AID 2282939); settings: HepG2 Attagene CIS-FACTORIAL M19 internal marker reporter; actives raise or lower the signal
Outline: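 HepG2, MRTU transient transfection, 24 h dosing. Total RNA → RT-PCR → 6-FAM primer extension → HpaI digest → CE fluorescence. Bidirectional curve fit, DMSO negative control.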

[6] = ATG_ERE_CIS: Attagene CIS-FACTORIAL HepG2 Assay for Estrogen Response Element (ERE) (AID 2282940); settings: HepG2 ERE cis-reporter, Attagene RNA transcript; actives raise or lower the signal
Outline: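 After a 24 h chemical treatment, RNA from reporter-transfected HepG2 cells is reverse-transcribed, PCR-amplified and fluorescently labelled. Fragments separated by capillary electrophoresis give reporter signal; DMSO serves as negative control.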

[7] = ATG_Ets_CIS: Attagene CIS-FACTORIAL HepG2 Assay for human Erythroblast Transformation Specific (ETS) (AID 2282941); settings: HepG2 ETS cis-reporter transcription, actives raise or lower the signal
Outline: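 Bidirectional fit versus DMSO of reporter mRNA signal, detected by RT-PCR and capillary electrophoresis in HepG2 cells transiently transfected with cis-element reporters and dosed 24 h.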

[8] = target: Hepatocyte nuclear factor 3-beta (Homo sapiens) (UniProt Q9Y261); test: ATG_FoxA2_CIS: Attagene CIS-FACTORIAL HepG2 Assay for human Forkhead box A2 (FOXA2) (AID 2282942); settings: HepG2 cis-reporter transcription factor activity, 24 h; actives raise or lower the signal
Outline: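 HepG2 cells transiently transfected with multiple cis-regulated reporter transcription units, dosed for 24 h. Reporter mRNA measured by RT-PCR, 6-FAM labelling, HpaI digestion and capillary electrophoresis; bidirectional fitting against DMSO baseline.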

[9] = ATG_FoxO_CIS: Attagene CIS-FACTORIAL HepG2 Assay for human Forkhead box O (FoxO) (AID 2282943); settings: HepG2 Attagene cis-reporter, FoxO element, mRNA; actives raise or lower the signal
Outline: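 HepG2, transient MRTU transfection (cis element, endogenous TFs). Dose 24 h. TriZol RNA → oligo(dT) RT → PCR → 6-FAM primer extension → HpaI cut → CE. Gain/loss vs DMSO.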

[10] = ATG_GLI_CIS: Attagene CIS-FACTORIAL HepG2 Assay for human Zinc Finger Protein GLI1 (AID 2282945); settings: HepG2, Attagene cis-factorial reporter mRNA, GLI element; actives raise or lower the signal
Outline: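 Bidirectional curve fits relative to DMSO, using reporter mRNA levels from RT-PCR plus capillary electrophoresis. Cells were HepG2 transiently carrying cis-regulated reporter constructs, harvested 24 h after dosing.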

[11] = target: Bile acid receptor (Homo sapiens) (UniProt Q96RI1); test: ATG_IR1_CIS: Attagene CIS-FACTORIAL HepG2 Assay for human Nuclear Receptor Subfamily 1 Group H Member 4 (NR1H4), IR1 submotif (AID 2282946); settings: IR1 reporter transcription, actives raise or lower the signal
Outline: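 HepG2 cells transiently transfected with multiplexed cis-element reporter units read endogenous transcription factor activity. After 24 h compound exposure, reporter mRNA was quantified by RT-PCR, fluorescent labelling, HpaI digestion and capillary electrophoresis; bidirectional fitting versus DMSO baseline.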

[12] = ATG_GRE_CIS: Attagene CIS-FACTORIAL HepG2 Assay for human Glucocorticoid Response Elements (GRE) (AID 2282947); settings: HepG2 GRE cis-reporter, Attagene multiplex mRNA; actives raise or lower the signal
Outline: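 Reporter transcripts read by RT-PCR with capillary electrophoresis fluorescence after a 24 h chemical exposure of HepG2 cells transiently transfected with multiple cis-element reporter units. Gain or loss fitted against DMSO.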

[13] = ATG_ISRE_CIS: Attagene CIS-FACTORIAL HepG2 Assay for human Interferon Regulatory Factor 1 (IRF1) binding to an Interferon-Stimulated Response Element (ISRE) (AID 2282948); settings: HepG2 ISRE cis-reporter (Attagene), mRNA transcription readout; actives raise or lower the signal
Outline: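 Uses HepG2 liver cells transfected with cis-regulated reporters and measures mRNA 24 h post-dosing through RT-PCR, primer-extension labelling and capillary electrophoresis, with DMSO as negative control.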

[14] = ATG_M_32_CIS: Attagene CIS-FACTORIAL HepG2 Assay for M32 Transcription Factor (Internal Marker) (AID 2282949); settings: HepG2 Attagene cis-factorial M32 reporter, mRNA; actives raise or lower the signal;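 note: background control marker of the multiplexed CIS panel rather than a real target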
Outline: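 HepG2 human liver cells transiently transfected with cis-promoter-driven multiple reporter transcription units, dosed 24 h. Reporter mRNA quantified by RT-PCR, FAM-labelled primer extension, HpaI digest and capillary electrophoresis; bidirectional fit versus DMSO baseline.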

[15] = ATG_M_06_CIS: Attagene CIS-FACTORIAL HepG2 Assay for M06 Transcription Factor (Internal Marker) (AID 2282950); settings: HepG2 Attagene CIS-FACTORIAL M06 internal marker reporter; actives raise or lower the signal
Outline: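 Measured 24 h post-dosing in transiently transfected HepG2 cells, this internal-marker endpoint reports reporter mRNA via RT-PCR with fluorescent primer extension and capillary electrophoresis. DMSO served as negative control and baseline for bidirectional fitting.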

[16] = target: Hypoxia-inducible factor 1-alpha (Homo sapiens) (UniProt Q16665); test: ATG_HIF1a_CIS: Attagene CIS-FACTORIAL HepG2 Assay for human Hypoxia Inducible Factor 1 (HIF1A) (AID 2282951); settings: HepG2 Attagene cis-factorial HIF1a reporter transcription; actives raise or lower the signal
Outline: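 HepG2 cells transiently transfected with multiplexed cis-promoter reporter units; reporter mRNA read 24 h after dosing by RT-PCR, 6-FAM primer-extension labelling, HpaI digestion and capillary electrophoresis. Bidirectional fit versus DMSO baseline.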

[17] = target: Hepatocyte nuclear factor 6 (Homo sapiens) (UniProt Q9UBC0); test: ATG_HNF6_CIS: Attagene CIS-FACTORIAL HepG2 Assay for human Hepatocyte Nuclear Factor 6 (HNF6) (AID 2282952); settings: HepG2 Attagene cis-factorial HNF6 reporter transcription; actives raise or lower the signal
Outline: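 Endogenous transcription factor activity in human HepG2 liver cells was captured through cis-regulated reporter constructs. After 24 h treatment, reporter mRNA was measured by RT-PCR with capillary electrophoresis, and activity was fitted in both directions relative to DMSO.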

[18] = ATG_MRE_CIS: Attagene CIS-FACTORIAL HepG2 Assay for human Metal Responsive Element (MRE) (AID 2282954); settings: HepG2 MRE cis-reporter transcription, Attagene multiplex; actives raise or lower the signal
Outline: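 Endogenous MRE-dependent transcription read as reporter mRNA in transiently transfected human HepG2 cells at 24 h. RNA reverse-transcribed, PCR-amplified, labelled and resolved by capillary electrophoresis; gain or loss relative to DMSO.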

[19] = target: Heat shock factor protein 1 (Homo sapiens) (UniProt Q00613); test: ATG_HSE_CIS: Attagene CIS-FACTORIAL HepG2 Assay for human Heat Shock Transcription Factor 1 (HSE) (AID 2282953); settings: HepG2 HSE cis-reporter, Attagene RNA transcription; actives raise or lower the signal
Outline: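 Reporter mRNA induction in HepG2 is measured 24 h after dosing, using transiently transfected multiplexed cis-regulated reporter units. Signal comes from capillary electrophoresis of labelled RT-PCR products, with DMSO as negative control.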

[20] = ATG_GATA_CIS: Attagene CIS-FACTORIAL HepG2 Assay for human GATA Binding Protein (AID 2282944); settings: HepG2 GATA cis-element reporter, Attagene multiplex mRNA; actives raise or lower the signal
Outline: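 Cells: HepG2, transiently transfected with cis-regulated reporter transcription units. Exposure: 24 h. Detection: RT-PCR plus capillary electrophoresis of FAM-labeled fragments. Analysis: bidirectional, DMSO as baseline.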

Measured: AC50

Sequence of Hypoxia-inducible factor 1-alpha (Homo sapiens) (Q16665 whole entry, looked up): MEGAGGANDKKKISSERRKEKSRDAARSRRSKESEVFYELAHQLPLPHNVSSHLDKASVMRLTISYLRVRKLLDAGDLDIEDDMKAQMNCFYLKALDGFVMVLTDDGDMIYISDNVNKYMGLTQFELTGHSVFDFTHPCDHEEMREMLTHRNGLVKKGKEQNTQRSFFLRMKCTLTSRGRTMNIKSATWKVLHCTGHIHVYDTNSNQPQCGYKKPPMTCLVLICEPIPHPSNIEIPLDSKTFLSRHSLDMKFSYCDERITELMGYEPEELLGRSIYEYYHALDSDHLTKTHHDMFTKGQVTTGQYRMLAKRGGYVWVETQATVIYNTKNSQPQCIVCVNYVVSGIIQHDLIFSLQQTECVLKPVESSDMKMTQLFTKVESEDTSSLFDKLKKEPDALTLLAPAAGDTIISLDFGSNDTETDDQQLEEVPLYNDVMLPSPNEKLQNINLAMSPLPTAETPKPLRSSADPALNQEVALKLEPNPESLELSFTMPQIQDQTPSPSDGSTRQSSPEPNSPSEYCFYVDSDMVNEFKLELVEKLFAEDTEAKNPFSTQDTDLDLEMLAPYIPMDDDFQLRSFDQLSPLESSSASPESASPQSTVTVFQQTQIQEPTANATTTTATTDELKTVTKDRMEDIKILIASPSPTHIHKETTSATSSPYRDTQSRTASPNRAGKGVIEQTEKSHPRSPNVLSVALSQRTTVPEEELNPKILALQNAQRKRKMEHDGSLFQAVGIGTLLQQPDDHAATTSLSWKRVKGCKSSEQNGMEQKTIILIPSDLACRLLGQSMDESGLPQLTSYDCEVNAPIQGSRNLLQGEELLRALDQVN
Sequence of Transcription factor E2F1 (Homo sapiens) (Q01094 whole entry, looked up): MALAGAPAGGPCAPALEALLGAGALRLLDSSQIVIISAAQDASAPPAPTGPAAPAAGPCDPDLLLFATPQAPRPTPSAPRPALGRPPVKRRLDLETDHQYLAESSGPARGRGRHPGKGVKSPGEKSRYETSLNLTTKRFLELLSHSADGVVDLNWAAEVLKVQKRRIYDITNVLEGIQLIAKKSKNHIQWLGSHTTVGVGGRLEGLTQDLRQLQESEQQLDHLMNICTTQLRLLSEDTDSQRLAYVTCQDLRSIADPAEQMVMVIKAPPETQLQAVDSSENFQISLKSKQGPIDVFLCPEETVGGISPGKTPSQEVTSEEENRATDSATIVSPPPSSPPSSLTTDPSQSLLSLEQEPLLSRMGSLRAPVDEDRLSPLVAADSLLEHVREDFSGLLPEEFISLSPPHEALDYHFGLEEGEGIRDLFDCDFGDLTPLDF
Sequence of Hepatocyte nuclear factor 3-beta (Homo sapiens) (Q9Y261 whole entry, looked up): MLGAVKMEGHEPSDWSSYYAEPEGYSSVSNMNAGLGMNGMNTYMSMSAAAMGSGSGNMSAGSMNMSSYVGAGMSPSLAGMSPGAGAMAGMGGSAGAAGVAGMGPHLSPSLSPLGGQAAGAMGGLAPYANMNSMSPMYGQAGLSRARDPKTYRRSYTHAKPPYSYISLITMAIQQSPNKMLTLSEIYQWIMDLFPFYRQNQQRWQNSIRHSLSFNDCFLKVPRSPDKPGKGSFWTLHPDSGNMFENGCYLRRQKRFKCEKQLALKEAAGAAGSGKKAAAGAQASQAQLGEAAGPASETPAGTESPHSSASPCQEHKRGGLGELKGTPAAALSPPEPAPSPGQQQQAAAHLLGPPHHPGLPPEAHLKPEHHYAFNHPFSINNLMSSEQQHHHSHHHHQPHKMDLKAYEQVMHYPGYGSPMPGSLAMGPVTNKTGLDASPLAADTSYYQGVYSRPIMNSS
Sequence of Hepatocyte nuclear factor 6 (Homo sapiens) (Q9UBC0 whole entry, looked up): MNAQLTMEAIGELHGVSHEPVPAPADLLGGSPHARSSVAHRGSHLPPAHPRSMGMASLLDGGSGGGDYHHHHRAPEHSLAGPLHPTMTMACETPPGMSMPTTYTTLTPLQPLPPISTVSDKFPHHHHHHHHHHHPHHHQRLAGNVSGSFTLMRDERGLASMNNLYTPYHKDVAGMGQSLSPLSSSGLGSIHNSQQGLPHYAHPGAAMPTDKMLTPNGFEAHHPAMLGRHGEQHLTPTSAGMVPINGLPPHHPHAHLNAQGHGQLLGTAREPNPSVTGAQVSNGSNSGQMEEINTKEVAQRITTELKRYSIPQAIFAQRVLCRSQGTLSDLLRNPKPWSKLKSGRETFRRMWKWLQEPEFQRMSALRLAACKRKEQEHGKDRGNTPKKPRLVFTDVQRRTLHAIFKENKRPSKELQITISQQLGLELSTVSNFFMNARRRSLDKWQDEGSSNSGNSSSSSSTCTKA
Sequence of Bile acid receptor (Homo sapiens) (Q96RI1 whole entry, looked up): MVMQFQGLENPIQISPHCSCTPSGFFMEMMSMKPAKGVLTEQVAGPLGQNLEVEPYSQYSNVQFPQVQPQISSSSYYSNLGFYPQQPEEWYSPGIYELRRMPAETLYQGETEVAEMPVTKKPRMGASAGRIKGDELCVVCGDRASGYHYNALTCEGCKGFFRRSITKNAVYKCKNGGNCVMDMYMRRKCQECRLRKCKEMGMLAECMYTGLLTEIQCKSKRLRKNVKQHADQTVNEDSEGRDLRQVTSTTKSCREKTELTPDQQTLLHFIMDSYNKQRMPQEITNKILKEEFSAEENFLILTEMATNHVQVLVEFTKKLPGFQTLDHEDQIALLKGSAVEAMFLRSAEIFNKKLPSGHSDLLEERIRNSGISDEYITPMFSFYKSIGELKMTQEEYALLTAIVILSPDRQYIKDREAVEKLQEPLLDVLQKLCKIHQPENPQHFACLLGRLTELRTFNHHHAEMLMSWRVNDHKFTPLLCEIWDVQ
Sequence of Heat shock factor protein 1 (Homo sapiens) (Q00613 whole entry, looked up): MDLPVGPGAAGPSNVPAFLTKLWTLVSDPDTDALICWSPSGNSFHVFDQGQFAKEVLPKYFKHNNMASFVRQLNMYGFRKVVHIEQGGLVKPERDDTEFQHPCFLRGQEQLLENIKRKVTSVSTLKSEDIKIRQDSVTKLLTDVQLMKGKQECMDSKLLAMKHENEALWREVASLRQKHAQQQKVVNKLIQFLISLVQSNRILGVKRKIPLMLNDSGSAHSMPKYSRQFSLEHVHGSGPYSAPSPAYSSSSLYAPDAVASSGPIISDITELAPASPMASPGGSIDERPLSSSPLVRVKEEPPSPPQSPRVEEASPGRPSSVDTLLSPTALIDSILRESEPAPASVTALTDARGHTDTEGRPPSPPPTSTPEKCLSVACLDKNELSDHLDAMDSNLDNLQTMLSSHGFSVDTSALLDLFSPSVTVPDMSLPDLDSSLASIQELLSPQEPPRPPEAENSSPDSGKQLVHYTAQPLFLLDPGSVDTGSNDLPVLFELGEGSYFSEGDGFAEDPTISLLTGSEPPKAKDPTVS

N#C/C=C/c1ccccc1
not listed: [19] | [20]
inactive: all other assays above

Nc1cc2c3c(c1)C(c1ccccc1)=N[C@@H](NC(=O)c1cccnc1)C(=O)N3CC2
active: [18] 71.5 µM
not listed: [11] | [20]
inactive: all other assays above

O=C(O)C1C(C(=O)O)C2(Cl)C(Cl)=C(Cl)C1(Cl)C2(Cl)Cl (stereo not drawn)
not listed: [16] | [19] | [20]
inactive: all other assays above

O=C(O)CF
not listed: [11] | [12] | [19]
inactive: all other assays above

O=c1[nH]c2ccccc2c(=O)o1
not listed: [20]
inactive: all other assays above

Cn1[nH]nnc1=S
active: [16] 27 µM
not listed: [20]
inactive: all other assays above

Cc1cccc(N)c1
not listed: [11] | [12]
inactive: all other assays above

O=[N+]([O-])c1ccccc1
active: [6] 52.7 µM
not listed: [11] | [19]
inactive: all other assays above

C/C(=N\NC(=O)Nc1cc(F)cc(F)c1)c1ncccc1C(=O)O
not listed: [19] | [20]
inactive: all other assays above

CCOP(=S)(S)OCC
not listed: [19] | [20]
inactive: all other assays above

OCC(F)(F)OC(F)(F)C(F)(F)OC(F)(F)CO
active: [6] 20 µM
not listed: [19] | [20]
inactive: all other assays above

NNC(N)=S
not listed: [20]
inactive: all other assays above

O=S(=O)(c1ccc(O)cc1)c1ccc(O)cc1
active: [6] 1.7 µM
not listed: [20]
inactive: all other assays above

CCCCN(CCCC)N=O
not listed: [20]
inactive: all other assays above

CSC(C)(C)C=NO
not listed: [11] | [19]
inactive: all other assays above
